Experimental data published in PubChem BioAssay AID1159580 (chemical genetic matrix, 2015).
Values joined by “and” are separate entries in the source; they are usually repeats but may differ in a detail not shown here. Identical values can stand only once. Screen size: about 5,500 compounds; about 2,000 (36%) were called active. Roughly 18% stayed inconclusive and do not appear here. No stated cut-off is given here; in the data, active means normalized growth mostly below about 0.91 (no sharp cut-off); inconclusive means no clear call, values can overlap the other calls; inactive means mostly above about 0.92. The list shows a part of the results.

Test: chemical genetic growth profiling, strain panel (AID 1159580);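 further: tested at 20 µM; growth read once vehicle control cultures reached saturation at 30 °C; 1 = growth at the plate median or of vehicle wells; lower values mean less growth of the strain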
Conditions: S. cerevisiae deletion strains, growth OD

Measured: normalized growth

Cc1ccc(N(CC2=NCCN2)c2cccc(O)c2)cc1
inactive: locus YAL013W, strain DEP1, hits give low values 0.994 and 0.986 | locus YAL021C, strain ccr4, hits give low values 1.01 | locus YAL026C, strain drs2, hits give low values 1.02 | locus YAL030W, strain snc1, hits give low values 1.02 | locus YAL040C, strain CLN3, hits give low values 1.01 | locus YBL061C, strain skt5, hits give low values 0.998 | locus YBR009C, strain hhf1, hits give low values 1.02 | locus YBR021W, strain FUR4, hits give low values 0.991 | locus YBR023C, strain chs3, hits give low values 1.02 | locus YBR171W, strain sec66, hits give low values 1.01 | locus YBR229C, strain ROT2, hits give low values 1 | locus YBR231C, strain swc5, hits give low values 1.01 | locus YBR279W, strain paf1, hits give low values 1.01 | locus YCL011C, strain gbp2, hits give low values 1.02 | locus YCL016C, strain dcc1, hits give low values 0.998 | locus YCL029C, strain bik1, hits give low values 1.01 | locus YCL061C, strain MRC1 (second series), hits give low values 0.992 | locus YCL069W, strain vba3, hits give low values 1.02 | locus YCR088W, strain abp1, hits give low values 1.01 | locus YDL005C, strain med2, hits give low values 1.02 | locus YDL035C, strain GPR1, hits give low values 0.985 | locus YDL040C, strain nat1, hits give low values 1.01 | locus YDL074C, strain BRE1, hits give low values 0.908 | locus YDL101C, strain DUN1, hits give low values 0.983 | locus YDL134C, strain PPH21, hits give low values 0.994 | locus YDL185W, strain tfp1, hits give low values 1.02 | locus YDL192W, strain arf1, hits give low values 1.01 | locus YDR001C, strain nth1, hits give low values 1.01 | locus YDR069C, strain doa4, hits give low values 0.998 | locus YDR101C, strain arx1, hits give low values 0.985 | locus YDR137W, strain rgp1, hits give low values 1.02 | locus YDR150W, strain NUM1, hits give low values 1.01 | locus YDR159W, strain sac3, hits give low values 1 | locus YDR162C, strain NBP2, hits give low values 0.976 | locus YDR195W, strain ref2 1.02 | locus YDR297W, strain sur2, hits give low values 1.02 | locus YDR318W, strain mcm21, hits give low values 0.991 | locus YDR334W, strain swr1, hits give low values 1.04 | locus YDR335W, strain msn5, hits give low values 1.03 | locus YDR363W, strain ESC2, hits give low values 1.06 | locus YDR388W, hits give low values 1.01 | locus YDR392W, strain spt3, hits give low values 0.95 | locus YDR502C, strain sam2, hits give low values 0.977 | locus YEL003W, strain gim4, hits give low values 1.03 | locus YEL037C, strain rad23, hits give low values 1.03 | locus YEL061C, strain CIN8 (second series), hits give low values 1.02 | locus YEL061C, strain CIN8, hits give low values 1.04 | locus YER002W, strain NOP16, hits give low values 1.01 | locus YER015W, strain faa2, hits give low values 1.02 | locus YER016W, strain bim1, hits give low values 1.02 | locus YER110C, hits give low values 1.03 | locus YER111C, strain swi4, hits give low values 1.02 | locus YER155C, strain BEM2 (second series), hits give low values 0.929 | locus YER155C, strain BEM2, hits give low values 1.01 | locus YER167W, strain BCK2, hits give low values 0.972 | locus YFR010W, strain ubp6, hits give low values 1.02 | locus YGL078C, strain dbp3, hits give low values 0.995 | locus YGL086W, strain mad1, hits give low values 1.02 | locus YGL167C, strain pmr1, hits give low values 1.02 | locus YGL173C, strain kem1, hits give low values 1.01 | locus YGL227W, strain vid30, hits give low values 1.03 | locus YGL240W, strain doc1, hits give low values 0.972 | locus YGL248W, strain PDE1, hits give low values 0.997 | locus YGL253W, strain hxk2, hits give low values 1.02 | locus YGR078C, strain PAC10, hits give low values 0.972 and 1.01 | locus YGR135W, strain pre9, hits give low values 0.976 | locus YGR229C, strain SMI1, hits give low values 0.912 and 0.979 | locus YGR252W, strain gcn5, hits give low values 0.926 | locus YHR013C, strain ard1, hits give low values 1 | locus YHR027C, strain rpn1, hits give low values 1.01 | locus YHR030C, strain SLT2, hits give low values 1.01 and 1.04 | locus YHR079C, strain IRE1 (second series), hits give low values 0.99 | locus YHR079C, strain IRE1, hits give low values 1.05 | locus YHR094C, strain hxt1, hits give low values 1 | locus YHR129C, strain ARP1, hits give low values 0.984 | locus YHR142W, strain chs7, hits give low values 1.02 | locus YHR200W, strain rpn10, hits give low values 1 | locus YIL066C, strain RNR3, hits give low values 1.01 | locus YIL073C, strain SPO22, hits give low values 1.1 | locus YIL125W, strain kgd1, hits give low values 0.993 | locus YIR030C, strain dcg1, hits give low values 1.01 | locus YJL092W, strain hpr5, hits give low values 1.02 | locus YJL095W, strain BCK1 (second series), hits give low values 1.01 | locus YJL095W, strain BCK1, hits give low values 0.905 and 1.04 | locus YJL115W, strain asf1, hits give low values 1.03 | locus YJL129C, strain trk1, hits give low values 1.02 | locus YJL134W, strain LCB3, hits give low values 1.01 | locus YJL154C, strain vps35, hits give low values 1.03 | locus YJL164C, strain tpk1, hits give low values 1 | locus YJL166W, strain qcr8, hits give low values 0.993 | locus YJL168C, strain set2, hits give low values 1.01 | locus YJL187C, strain SWE1 (second series), hits give low values 0.993 | locus YJL187C, strain SWE1, hits give low values 1.01 | locus YJR066W, strain TOR1, hits give low values 0.978
active: locus YJR043C, strain POL32, hits give low values 0.85
